PubChem BioAssay (NCATS)
Results filed as inconclusive are left out. Activity calls are given as the source filed them. Unless noted, calls follow the shape of the dose curve; as a rule, active = well fitted curve in the direction sought with a large enough effect; inconclusive = small, poorly fitted or top-dose-only effect, or another doubt; inactive = no such curve, though single readings can be large; an effect the other way counts as inactive or inconclusive.

Experiments:
[1] = biological target: DNA repair nuclease/redox regulator APEX1 (Homo sapiens) (UniProt P27695); assay: qHTS Validation Assay for Inhibitors of the Human Apurinic/apyrimidinic Endonuclease 1 (APE1) (AID 1705;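 also: TAMRA fluorescence gain over two minutes as APE1 cuts a quenched THF abasic duplex; series mostly up to about 57 µM; % is scaled to controls: 0 for no effect and ±100 for the full control effect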)
Sequence of DNA repair nuclease/redox regulator APEX1 (Homo sapiens) (P27695 whole entry, looked up): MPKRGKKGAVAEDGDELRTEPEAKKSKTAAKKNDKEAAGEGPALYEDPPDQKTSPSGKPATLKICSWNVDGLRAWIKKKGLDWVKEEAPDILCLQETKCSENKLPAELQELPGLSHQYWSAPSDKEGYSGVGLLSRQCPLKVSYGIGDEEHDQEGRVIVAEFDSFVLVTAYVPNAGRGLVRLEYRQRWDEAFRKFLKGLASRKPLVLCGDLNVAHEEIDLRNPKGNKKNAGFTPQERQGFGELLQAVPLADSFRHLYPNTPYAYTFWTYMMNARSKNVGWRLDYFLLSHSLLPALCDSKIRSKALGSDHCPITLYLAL
Procedure, shortened: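 Substrate: 50 nM final fluorophore/quencher THF-abasic duplex. Enzyme preincubated with compounds 15 min, RT. Progress derived from fluorescence difference, third minus first kinetic read.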

[2] = Counterscreen for APE1 Inhibitors: Fluorescent Dye Displacement Validation Assay (AID 1707);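 also: plate controls were ThO with dsDNA and no compound for no effect and ThO without dsDNA for full effect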
Procedure, shortened: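 Assay buffer: Tris-HCl pH7.5 with 50mM NaCl, 2 mM MgCl2, 0.01% Tween-20. Dye 250 nM, duplex 50 nM final. Readout: decrease in ThO endpoint fluorescence, 480 nm excitation, 540 nm emission.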

[3] = biological target: Endonuclease 4 (Escherichia coli (strain K12)) (UniProt P0A6C1); assay: Counterscreen for APE1 Inhibitors: qHTS Validation Assay for Inhibitors of Endonuclease IV (AID 1708); also: % is scaled to controls: 0 for no effect and ±100 for the full control effect
Procedure, shortened: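 2 nM enzyme was preincubated with compounds for 15 min at room temperature in 50 mM Tris-HCl pH 7.5, 50 mM NaCl, 2 mM MgCl2, 1 mM DTT, 0.01% Tween-20. 50 nM THF-abasic TAMRA/BHQ-2 duplex substrate started the reaction.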

[4] = qHTS for differential inhibitors of proliferation of Plasmodium falciparum line GB4 (AID 1816); details: Potency: Plasmodium falciparum GB4 proliferation inhibition;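 also: parasite growth measured after 72 h incubation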; also: potency is read from the fitted curve at half-maximal effect
[5] = qHTS for differential inhibitors of proliferation of Plasmodium falciparum line 3D7 (AID 1876); also: potency is read from the fitted curve at half-maximal effect
[6] = qHTS for differential inhibitors of proliferation of Plasmodium falciparum line D10 (AID 1877);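 also: parasites grown with compound for 72 h before DNA staining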; also: potency is read from the fitted curve at half-maximal effect
[7] = qHTS for differential inhibitors of proliferation of Plasmodium falciparum line Dd2 (AID 1882); details: Potency: Plasmodium falciparum Dd2 proliferation inhibition; also: nearly all actives have a fitted effect of over 65% in size; also: potency is read from the fitted curve at half-maximal effect
Procedure, shortened: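 SYBR Green I DNA fluorescence read-out, ex 485/em 535 nm. Signals were normalized to 0.29 uM artemisinin and DMSO wells, then corrected using vehicle-only plates flanking each stack. Parasite growth ran 72 h in erythrocytes before lysis.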

[8] = qHTS for differential inhibitors of proliferation of Plasmodium falciparum line W2 (AID 1883); details: Potency: Plasmodium falciparum W2 proliferation inhibition;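 also: parasites grown with compound for 72 h before lysis and staining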; also: potency is read from the fitted curve at half-maximal effect
[9] = qHTS for differential inhibitors of proliferation of Plasmodium falciparum line HB3 (AID 1886); details: Potency: Plasmodium falciparum HB3 proliferation inhibition;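 also: parasites grown with compound for 72 h before SYBR Green readout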; also: potency is read from the fitted curve at half-maximal effect
[10] = biological target: ATP-dependent DNA helicase Q1 (Homo sapiens) (UniProt P46063); assay: qHTS Validation Assay for Inhibitors of RecQ-Like Dna Helicase 1 (RECQ1) (AID 2353);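 also: plate controls were DMSO vehicle for no effect and enzyme-free control for full effect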
Procedure, shortened: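 50 nM RECQ1T1 preincubated 15 min with compound in Tris pH 8.0 buffer with MgCl2, DTT, Tween-20 and 2.5 ug/ml poly(dI-dC); started with 200 nM TAMRA/BHQ-2 forked duplex and 2 mM ATP. Unwinding read as fluorescence (525/598 nm), two reads 2 h apart.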

[11] = Validation screen for small molecules that induce DNA re-replication in MCF 10A normal breast cells (AID 463097); also: 0% is about no effect; nearly all actives have a fitted effect of over 60% in size
Procedure, shortened: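 Following 48 hr compound incubation (37 C, 5% CO2), MCF 10A cells receive Hoechst for 40 min at 37 C. Nuclei are then scanned (excitation 405 nm, emission 500-530 nm) for total fluorescence intensity.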

[12] = Quantitative high throughput screen for delayed death inhibitors of the malarial parasite plastid, 96 hour incubation (AID 488745); also: nearly all actives have a fitted effect of over 70% in size; also: potency is read from the fitted curve at half-maximal effect
Procedure, shortened: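 P. falciparum carrying an integrated firefly luciferase reporter, grown in erythrocytes (2% hematocrit, 0.1% parasitemia final) in RPMI 1640/0.5% Albumax, was exposed to compound for 96 h (two generations) at 37 C, 5% CO2. Luminescence decrease indicated growth inhibition.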

[13] = biological target: M-phase phosphoprotein 8 (Homo sapiens) (UniProt Q99549); assay: qHTS Validation Assay for Inhibitors for MPP8 Chromodomain Interactions with Methylated Histone Tails (AID 488949); also: nearly all actives have a fitted effect of over 55% in size; also: potency is read from the fitted curve at half-maximal effect
Sequence of M-phase phosphoprotein 8 (Homo sapiens) (Q99549 whole entry, looked up): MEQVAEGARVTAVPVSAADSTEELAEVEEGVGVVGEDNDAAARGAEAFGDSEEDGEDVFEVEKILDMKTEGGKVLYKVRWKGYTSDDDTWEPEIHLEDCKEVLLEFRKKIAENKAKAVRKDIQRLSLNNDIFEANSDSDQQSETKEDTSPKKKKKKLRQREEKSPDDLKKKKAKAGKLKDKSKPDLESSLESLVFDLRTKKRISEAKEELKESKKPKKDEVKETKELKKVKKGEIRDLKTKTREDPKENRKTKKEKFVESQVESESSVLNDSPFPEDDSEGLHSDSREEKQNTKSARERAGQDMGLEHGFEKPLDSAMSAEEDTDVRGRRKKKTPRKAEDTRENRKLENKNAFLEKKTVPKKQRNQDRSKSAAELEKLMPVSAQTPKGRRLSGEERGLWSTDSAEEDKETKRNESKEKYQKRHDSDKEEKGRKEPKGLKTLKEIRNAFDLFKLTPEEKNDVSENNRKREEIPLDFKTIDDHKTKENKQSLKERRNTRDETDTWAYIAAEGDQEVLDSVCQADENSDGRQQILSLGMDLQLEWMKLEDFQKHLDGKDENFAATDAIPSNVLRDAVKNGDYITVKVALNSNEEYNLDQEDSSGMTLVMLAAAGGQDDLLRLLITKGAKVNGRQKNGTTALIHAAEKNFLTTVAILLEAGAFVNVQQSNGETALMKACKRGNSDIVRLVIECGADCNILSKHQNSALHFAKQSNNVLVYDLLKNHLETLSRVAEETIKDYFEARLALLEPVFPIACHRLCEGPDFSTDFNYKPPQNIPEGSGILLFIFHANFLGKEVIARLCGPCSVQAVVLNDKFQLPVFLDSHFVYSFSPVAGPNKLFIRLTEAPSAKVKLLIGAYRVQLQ
Procedure, shortened: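 Chemiluminescent proximity assay: histidine-tag capture via nickel acceptor beads, biotin peptide via streptavidin donor beads. Protein and peptide each at 50 nM, pH 7.4, with 30 min incubations at room temperature for complex formation, compound exposure and bead binding.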

[14] = biological target: Transient receptor potential cation channel subfamily V member 1 (Homo sapiens) (UniProt Q8NER1); assay: HTS Assay for Compounds that Act as Enhancers of the Vanilloid Receptor 1 (AID 488979); also: 0% is about no effect
Procedure, shortened: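 TRPV1-expressing cells loaded with Fluo-8 calcium dye; compounds added and calcium influx read kinetically for 3 min (agonist phase), then capsaicin at EC20 added and read 2 min more for enhancement. Fluorescence ex 480/em 520 nm.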

[15] = biological target: Thyrotropin receptor (Homo sapiens) (UniProt P16473); assay: qHTS Assay for Antagonists of the Thyroid Stimulating Hormone Receptor (AID 488980); also: series mostly up to about 58 µM; 0% is about no effect
Sequence of Thyrotropin receptor (Homo sapiens) (P16473 whole entry, looked up): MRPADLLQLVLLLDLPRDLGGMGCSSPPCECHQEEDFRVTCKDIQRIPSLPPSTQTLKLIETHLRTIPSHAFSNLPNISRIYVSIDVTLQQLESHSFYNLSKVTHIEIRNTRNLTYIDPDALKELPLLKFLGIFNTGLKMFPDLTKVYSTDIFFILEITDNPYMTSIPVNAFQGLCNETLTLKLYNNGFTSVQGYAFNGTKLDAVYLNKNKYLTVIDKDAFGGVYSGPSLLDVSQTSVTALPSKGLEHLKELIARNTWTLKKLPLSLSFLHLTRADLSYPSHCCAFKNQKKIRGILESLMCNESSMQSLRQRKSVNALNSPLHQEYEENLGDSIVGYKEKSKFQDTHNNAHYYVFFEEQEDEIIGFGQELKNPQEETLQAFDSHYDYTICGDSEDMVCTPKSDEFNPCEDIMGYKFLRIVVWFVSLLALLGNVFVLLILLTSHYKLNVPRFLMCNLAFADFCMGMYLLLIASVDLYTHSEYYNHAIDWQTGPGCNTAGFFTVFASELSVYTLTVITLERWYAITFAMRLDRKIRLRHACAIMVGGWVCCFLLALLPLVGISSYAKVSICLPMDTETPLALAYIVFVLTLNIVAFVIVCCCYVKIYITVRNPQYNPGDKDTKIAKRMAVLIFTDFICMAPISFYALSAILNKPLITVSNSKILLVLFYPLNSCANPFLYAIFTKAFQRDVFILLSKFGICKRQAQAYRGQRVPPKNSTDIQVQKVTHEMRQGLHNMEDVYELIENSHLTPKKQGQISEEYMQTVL
Procedure, shortened: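 Inhibition of TSH-stimulated cAMP accumulation was quantified by homogeneous time-resolved FRET in TSHR-transfected HEK293 cells. Agonist: TSH, 4 nM final (EC80).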

[16] = biological target: Thyrotropin-releasing hormone receptor (Homo sapiens) (UniProt P34981); assay: qHTS for Small Molecule Agonists and Allosteric Enhancers of Human TRH Receptor: Validation Screen for Agonists (AID 493127;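 active = calcium activation more than 3 SD above the typical response in the agonist read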;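 also: intracellular calcium rise by fluo-8 fluorescence before TRH EC20 addition; 0% is about no effect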); details: TRH receptor agonist cell assay; at 2 µM; hits give high values
Sequence of Thyrotropin-releasing hormone receptor (Homo sapiens) (P34981 whole entry, looked up): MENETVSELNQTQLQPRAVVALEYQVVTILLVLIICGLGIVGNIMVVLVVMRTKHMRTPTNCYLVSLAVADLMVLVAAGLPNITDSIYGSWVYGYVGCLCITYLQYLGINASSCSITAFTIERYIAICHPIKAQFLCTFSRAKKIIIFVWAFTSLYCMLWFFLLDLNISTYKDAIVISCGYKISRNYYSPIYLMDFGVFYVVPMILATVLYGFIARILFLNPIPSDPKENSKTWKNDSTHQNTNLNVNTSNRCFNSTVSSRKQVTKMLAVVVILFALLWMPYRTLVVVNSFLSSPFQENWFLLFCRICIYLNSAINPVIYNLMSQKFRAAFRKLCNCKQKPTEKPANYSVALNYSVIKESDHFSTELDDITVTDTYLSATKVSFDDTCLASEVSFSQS
Procedure, shortened: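 TRHR-expressing cells were plated overnight in serum-containing medium, then loaded with fluo-8 calcium dye at room temperature for 30 min–1.5 h. After a 10 s baseline, compound was pin-transferred and calcium fluorescence (ex 480/em 530) read kinetically for agonist response.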

[17] = biological target: Galactokinase (Homo sapiens) (UniProt P51570); assay: qHTS Validation Assay for Inhibitors of Human Galactokinase (GALK) (AID 493189); also: 0% is about no effect
Sequence of Galactokinase (Homo sapiens) (P51570 whole entry, looked up): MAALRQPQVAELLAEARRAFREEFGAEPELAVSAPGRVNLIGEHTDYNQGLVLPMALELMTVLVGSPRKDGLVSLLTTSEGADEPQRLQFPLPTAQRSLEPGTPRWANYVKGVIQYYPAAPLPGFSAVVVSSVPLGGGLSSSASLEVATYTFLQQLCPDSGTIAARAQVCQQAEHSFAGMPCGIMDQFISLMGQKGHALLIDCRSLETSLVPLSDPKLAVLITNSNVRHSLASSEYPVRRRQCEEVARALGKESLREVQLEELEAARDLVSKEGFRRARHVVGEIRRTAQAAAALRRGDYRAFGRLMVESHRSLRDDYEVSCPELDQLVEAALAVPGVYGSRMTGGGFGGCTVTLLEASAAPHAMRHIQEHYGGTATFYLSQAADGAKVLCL
Procedure, shortened: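 Enzyme activity is inferred from ATP consumption: human GALK phosphorylates galactose (100 uM) using 35 uM ATP for 1 h at room temperature, and luciferase-based Kinase-Glo Plus reports unconsumed ATP.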

[18] = biological target: Voltage-gated inwardly rectifying potassium channel KCNH2 (Homo sapiens) (UniProt Q12809); assay: qHTS Assay for Small Molecule Inhibitors of the Human hERG Channel Activity (AID 588834);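 also: lower thallium flux fluorescence means stronger hERG block; nearly all actives have a fitted effect of over 50% in size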; also: potency is read from the fitted curve at half-maximal effect
Procedure, shortened: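 Blockade is seen as reduced FluxOR thallium-flux fluorescence in U2OS cells expressing hERG from a BacMam construct, in Opti-MEM with 2% FCS. Concentration-response data fitted to the Hill equation for AC50.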

[19] = biological target: Rap guanine nucleotide exchange factor 3 (Homo sapiens) (UniProt O95398); assay: Confirmatory qHTS for agonist of cAMP-regulated guanine nucleotide exchange factor 3 (EPAC1) (AID 1645881);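 also: EPAC1 catalysed release of BODIPY-GDP from Rap1B seen as fluorescence loss; 100% = effect of cAMP agonist control; nearly all actives have a fitted effect of over 75% in size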
Sequence of Rap guanine nucleotide exchange factor 3 (Homo sapiens) (O95398 whole entry, looked up): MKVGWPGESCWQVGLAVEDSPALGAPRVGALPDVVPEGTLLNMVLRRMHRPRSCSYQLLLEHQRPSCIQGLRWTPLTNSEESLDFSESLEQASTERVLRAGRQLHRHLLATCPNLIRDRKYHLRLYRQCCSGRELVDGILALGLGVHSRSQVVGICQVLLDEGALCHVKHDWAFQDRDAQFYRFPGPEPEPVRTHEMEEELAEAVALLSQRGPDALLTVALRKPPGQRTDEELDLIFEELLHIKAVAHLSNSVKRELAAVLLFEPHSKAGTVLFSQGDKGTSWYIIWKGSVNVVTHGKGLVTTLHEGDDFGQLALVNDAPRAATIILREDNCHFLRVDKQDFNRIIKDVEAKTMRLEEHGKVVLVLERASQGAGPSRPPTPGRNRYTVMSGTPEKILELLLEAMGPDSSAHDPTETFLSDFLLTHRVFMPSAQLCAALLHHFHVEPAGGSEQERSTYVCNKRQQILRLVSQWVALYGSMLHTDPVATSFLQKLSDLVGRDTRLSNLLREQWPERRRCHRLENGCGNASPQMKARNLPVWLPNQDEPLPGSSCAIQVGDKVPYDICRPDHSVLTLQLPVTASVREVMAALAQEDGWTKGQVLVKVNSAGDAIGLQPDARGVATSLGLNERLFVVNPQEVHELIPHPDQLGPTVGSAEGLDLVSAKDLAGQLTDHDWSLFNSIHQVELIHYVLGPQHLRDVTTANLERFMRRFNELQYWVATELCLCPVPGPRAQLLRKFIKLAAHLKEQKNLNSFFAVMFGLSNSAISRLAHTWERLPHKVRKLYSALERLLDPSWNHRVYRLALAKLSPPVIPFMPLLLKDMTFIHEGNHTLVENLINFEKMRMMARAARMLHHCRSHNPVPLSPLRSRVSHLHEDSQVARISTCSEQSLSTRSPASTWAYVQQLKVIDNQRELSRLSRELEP

[20] = biological target: Rap guanine nucleotide exchange factor 4 (Homo sapiens) (UniProt Q8WZA2); assay: Confirmatory qHTS for agonist of cAMP-regulated guanine nucleotide exchange factor 4 (EPAC2) (AID 1645884);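 also: nucleotide exchange releases bodipy-GDP from Rap1 and this lowers its fluorescence; % is scaled to controls: 0 for no effect and ±100 for the full control effect; nearly all actives have a fitted effect of over 65% in size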
Sequence of Rap guanine nucleotide exchange factor 4 (Homo sapiens) (Q8WZA2 whole entry, looked up): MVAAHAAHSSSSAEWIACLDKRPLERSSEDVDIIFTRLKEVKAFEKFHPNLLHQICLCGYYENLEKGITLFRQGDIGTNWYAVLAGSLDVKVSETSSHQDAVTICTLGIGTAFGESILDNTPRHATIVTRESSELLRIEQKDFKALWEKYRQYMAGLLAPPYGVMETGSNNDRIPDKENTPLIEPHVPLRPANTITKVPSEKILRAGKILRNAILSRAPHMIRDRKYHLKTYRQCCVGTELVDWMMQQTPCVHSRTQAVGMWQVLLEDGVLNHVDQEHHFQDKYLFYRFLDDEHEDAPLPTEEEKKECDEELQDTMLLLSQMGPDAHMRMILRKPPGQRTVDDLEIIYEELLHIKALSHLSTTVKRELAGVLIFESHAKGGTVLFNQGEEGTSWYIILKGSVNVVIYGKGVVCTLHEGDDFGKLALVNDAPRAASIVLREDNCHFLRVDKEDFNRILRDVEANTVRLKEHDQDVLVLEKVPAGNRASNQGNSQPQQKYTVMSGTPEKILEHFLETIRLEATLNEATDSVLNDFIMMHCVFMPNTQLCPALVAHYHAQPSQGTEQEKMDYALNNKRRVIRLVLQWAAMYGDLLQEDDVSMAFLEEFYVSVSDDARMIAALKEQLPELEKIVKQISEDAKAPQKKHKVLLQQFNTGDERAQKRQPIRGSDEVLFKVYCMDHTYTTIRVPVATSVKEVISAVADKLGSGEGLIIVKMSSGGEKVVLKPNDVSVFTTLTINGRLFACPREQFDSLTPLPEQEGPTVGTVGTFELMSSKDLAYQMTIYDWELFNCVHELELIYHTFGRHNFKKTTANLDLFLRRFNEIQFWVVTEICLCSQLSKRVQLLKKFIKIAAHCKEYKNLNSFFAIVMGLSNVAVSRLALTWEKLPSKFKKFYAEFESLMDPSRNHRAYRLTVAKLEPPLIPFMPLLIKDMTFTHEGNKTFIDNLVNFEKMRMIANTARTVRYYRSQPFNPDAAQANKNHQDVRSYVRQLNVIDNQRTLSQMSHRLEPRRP

CN1CCc2c(cc(O)c(O)c2Cl)C(c2cccc(Cl)c2)C1 (configuration not stated)
active: Potency [4] 5.01 µM | Potency [5] 3.55 µM | Potency [6] 10 µM | Potency [7] 11.2 µM | Potency [8] 5.01 µM | Potency [9] 8.91 µM | Potency [12] 18.5 µM | Potency [13] 39.8 µM | Potency [18] 12.6 µM
inactive: outcome [1] | outcome [2] | outcome [3] | outcome [10] | outcome [11] | outcome [14] | outcome [15] | activation [16] 0.0625% | outcome [17]

C#C[C@]1(OC(C)=O)CCC2C3CCC4=CC(=O)CCC4C3CC[C@]21C (some centres not stated)
inactive: Potency [19] | Potency [20]

CNC(=O)[C@H]1O[C@@H](n2cnc3c(N)ncnc32)[C@H](O)[C@H]1O
inactive: outcome [1] | outcome [2] | outcome [3] | Potency [4] | Potency [5] | Potency [6] | Potency [7] | Potency [8] | Potency [9] | outcome [10] | outcome [11] | Potency [12] | Potency [13] | outcome [14] | outcome [15] | activation [16] -0.0625% | outcome [17] | Potency [18]

NC(=NCc1ccc(Cl)c(Cl)c1)NC(=O)c1nc(Cl)c(N)nc1N
inactive: outcome [1] | outcome [2] | outcome [10] | outcome [15] | activation [16] 4.94% | outcome [17]
active: Potency [4] 0.891 µM | Potency [5] 0.282 µM | Potency [6] 0.398 µM | Potency [7] 1.58 µM | Potency [8] 1 µM | Potency [9] 0.501 µM | Potency [12] 0.586 µM | Potency [13] 50.1 µM | Potency [18] 2 µM

Nc1c2ccccc2nc2ccccc12 (tested in a mixture with another compound)
inactive: Potency [19] | Potency [20]

CC(=O)Oc1ccc2c(c1)CCC1C2CC[C@]2(C)C(OC(C)=O)CCC12 (some centres not stated)
inactive: Potency [19] | Potency [20]

COC(=O)CC1C2(C)CC34OC5(C)O[C@@]6(C7/C(=C(/OC)C(C)C)C(=O)OC(c8ccoc8)[C@@]7(C)C(OC(=O)C(C)C)C(OC)[C@]6(O5)[C@@]13C)C(OC)[C@]4(OC)C2OC(C)=O (some centres not stated)
inactive: Potency [19] | Potency [20]

CCCC1O[C@@H]2C[C@H]3[C@@H]4CCC5=CC(=O)C=C[C@]5(C)C4[C@@H](O)C[C@]3(C)[C@]2(C(=O)CO)O1 (some centres not stated)
active: Potency [4] 3.16 µM | Potency [5] 2.51 µM | Potency [6] 11.2 µM | Potency [7] 5.01 µM | Potency [8] 2.51 µM | Potency [9] 5.01 µM | Potency [12] 2.94 µM
inactive: outcome [1] | outcome [2] | outcome [3] | outcome [10] | outcome [11] | Potency [13] | outcome [14] | activation [16] 2.06% | outcome [17] | Potency [18]

Cc1cccc2c3c(ccc12)C1=C(C(=O)C3=O)C(C)CO1 (configuration not stated)
inactive: Potency [19] | Potency [20]

COc1ccccc1CNc1ncncc1-c1ccccc1OC
inactive: Potency [19] | Potency [20]

COc1ccc2c(c1)OCC(Cc1ccc(OC)c(OC(C)=O)c1)C2=O (configuration not stated)
inactive: Potency [19] | Potency [20]

Nc1ncnc2c1nc(Br)n2C1O[C@H]2COP(=O)(O)O[C@@H]2C1O (some centres not stated)
inactive: outcome [1] | outcome [2] | outcome [3] | outcome [10] | outcome [11] | outcome [14] | outcome [15] | activation [16] 0.688% | outcome [17] | Potency [18]
active: Potency [4] 12.6 µM | Potency [8] 5.62 µM | Potency [9] 6.31 µM

CN(C)CCCO[C@H]1C([C@H](O)CO)O[C@@H]2OC(C)(C)O[C@@H]21 (some centres not stated)
inactive: outcome [1] | outcome [2] | outcome [3] | Potency [4] | Potency [5] | Potency [6] | Potency [7] | Potency [8] | Potency [9] | outcome [10] | outcome [11] | Potency [12] | Potency [13] | outcome [14] | activation [16] 0.75% | outcome [17] | Potency [18]

COc1ccc2c(c1OC)C(=O)OC2C1c2c(cc3c(c2OC)OCO3)CCN1C (configuration not stated)
active: Potency [5] 12.6 µM | Potency [8] 14.1 µM
inactive: outcome [1] | outcome [2] | outcome [3] | Potency [7] | outcome [10] | outcome [11] | Potency [13] | outcome [14] | outcome [15] | activation [16] -4.69% | outcome [17] | Potency [18]

COC(=O)[C@@H]1C2CC3c4[nH]c5cc(OC)ccc5c4CCN3CC2C[C@H](OC(=O)c2cc(OC)c(OC)c(OC)c2)C1OC (some centres not stated)
inactive: Potency [19] | Potency [20]

COc1cc(O)c(C(=O)/C=C/c2ccc(OC)c(O)c2)c(OC)c1
inactive: Potency [19]

COc1cc(C)c(C(=O)Oc2cc(C)c(C(=O)O)c(O)c2C)c(OC)c1C
inactive: Potency [19] | Potency [20]

O=C1C=CC2=C3c4cc(O)c(O)cc4CC3(O)COC2=C1O (configuration not stated)
inactive: Potency [19] | Potency [20]

Nc1ncnc2c1ncn2[C@@H]1O[C@H](COP(=O)(O)OP(=O)(O)OP(=O)(O)OP(=O)(O)OC[C@@H]2O[C@H](n3cnc4c(N)ncnc43)[C@@H](O)[C@@H]2O)[C@H](O)[C@H]1O
inactive: outcome [1] | outcome [2] | Potency [7] | outcome [10] | outcome [11] | Potency [12] | Potency [13] | outcome [14] | outcome [15] | activation [16] 13.9% | Potency [18]

CCC(=O)OC1CCC2C3CCc4cc(O)ccc4C3CC[C@]12C (some centres not stated)
inactive: Potency [19] | Potency [20]

C[C@@H](Oc1ccc(Oc2cnc3ccc(Cl)cc3n2)cc1)C(=O)O
inactive: outcome [2] | outcome [3] | Potency [5] | Potency [6] | Potency [7] | Potency [8] | Potency [9] | outcome [10] | Potency [12] | Potency [13] | outcome [14] | outcome [15] | activation [16] -0.0625% | outcome [17] | Potency [18]

CCOC(=O)c1c(C)cc(OC)cc1O
inactive: Potency [19] | Potency [20]

CC#C[C@]1(O)CC[C@H]2C3CCC4=CC(=O)CCC4=C3[C@@H](c3ccc(N(C)C)cc3)C[C@@]21C (some centres not stated)
inactive: outcome [1] | outcome [2] | outcome [10] | outcome [14] | outcome [15] | activation [16] 28.5% | outcome [17]
active: Potency [4] 11.2 µM | Potency [5] 10 µM | Potency [6] 10 µM | Potency [8] 5.01 µM | Potency [9] 12.6 µM | Potency [12] 11.7 µM | Potency [13] 15.8 µM
